From PubChem
Hits are enriched below; roughly 3.9% of the tested compounds scored in any of these assays.
HIF-2a block: blocks HIF-2a reporter activity; 786-0 RCC cells HIF-2a reporter, luciferase luminescence, overnight; inhibition, % at 18.8 µM; 0.72% of 360,000 active;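 active = inhibition of the luminescence signal of 40% or more relative to plate controls, in a single-dose primary screen at 18.75 µM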
TROY NFkB inh: inhibitors of TROY-dependent NF-kB signaling. Q293 LMP1-TROYcd NF-kB luciferase reporter, 4 h. 0.98% of 360,000 active. inhibition, % at 10 µM;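 active = compounds whose plate-normalised and pattern-corrected inhibition of the luciferase reporter signal at the single screening dose is 50% or more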
CF NFkB inh: inhibitors of cystic fibrosis induced NF-kB; KKLEB NF-kB-GFP reporter, PAF-induced, GFP fluorescence overnight; inhibition, % at 5 µM; 0.86% of 360,000 active; AID 588850;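 active = at least 50% inhibition at 5 µM, scaled per plate between neutral and stimulator controls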;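 note: PAF is a Pseudomonas aeruginosa culture filtrate used as stimulus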
KKLEB tox: CF airway cell cytotoxicity counter-screen. activity change (cytotoxicity), % at 5 µM. AID 602141. 0.36% of 360,000 active. KKLEB CF airway cells viability, ATPlite luminescence, overnight; stronger effect = lower value; cells stimulated with P. aeruginosa culture filtrate;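 active = corrected activity change at or below -50% at 5 µM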
TWEAK Fn14 block: blocks TWEAK-Fn14 interaction in a reporter cell assay | TWEAK-stimulated Fn14 reporter cells, luciferase luminescence, 8 h | inhibition, % at 10 µM | 2% of 360,000 active; in the data active = inhibition above about 50%
Peg3 promoter: inhibitors of Peg3 promoter | HeLa PEG-Prom luciferase reporter, luminescence, overnight | inhibition, % at 20 µM | 1.7% of 360,000 active;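 active = inhibition of at least 50% at 20 µM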
Each line names hits and unclear results; the compound was inactive in the other large screens.

CC1(C(=O)Nc2ccc3c(c2)OCO3)CCN1C(=O)CCC1CCCC1 (configuration not stated)	none
COc1ccc(C(=O)NCCn2cc(SCC(N)=O)c3ccccc32)cc1	TROY NFkB inh 63, TWEAK Fn14 block 51
Cc1cc(C)n2c(SC(C)C(=O)NC3(C#N)CCCCC3)nnc2n1 (configuration not stated)	TWEAK Fn14 block 67.4
Cc1ccnc(NC(=O)c2cc3ccccc3o2)c1	TROY NFkB inh 60, TWEAK Fn14 block 91, Peg3 promoter 51
CCCC(=O)N/C(N)=N/c1nc(C)c2ccccc2n1	none
Cc1cc(C(=O)CN2C(=O)c3ccccc3C2=O)c(C)n1Cc1cccs1	TWEAK Fn14 block 83
COc1cccc(/C=C/C(=O)OCC(=O)c2ccccc2)c1OC	TROY NFkB inh 51, TWEAK Fn14 block 65
CCOC(=O)CNC(=O)CSc1ccc(-c2nc3ccccc3[nH]2)cn1	none
COc1ccc(C(=O)N(C)C(C)c2nccs2)cc1OC1CCN(C(C)=O)CC1 (configuration not stated)	none
CC(C)CNc1cc(N2CCCC2)ccc1[N+](=O)[O-]	Peg3 promoter 54
N=c1oc2ccccc2cc1C(=O)Nc1ccc(F)cc1	TWEAK Fn14 block 62
Brc1ccc(-c2ncc(-c3ccccc3)cn2)cc1	TWEAK Fn14 block 52
N[C@@H](Cc1ccccc1)c1nnc2sc(SCc3ccccc3)nn12	none
CCN(Cc1ccccc1)C(=O)c1cccc(S(=O)(=O)N2CCN(c3ccccc3)CC2)c1	none
COc1ccc(-c2cnc3nc(/N=C/N(C)C)nn3c2/N=C/N(C)C)cc1	none
CC(SCc1cn2cc(Cl)ccc2n1)C(=O)O (configuration not stated)	TWEAK Fn14 block 76 (no result: TROY NFkB inh)
O=C(O)C1CCC(CNCc2ccccc2Cl)CC1 (configuration not stated)	TWEAK Fn14 block 56
O=C(Nc1cccc(-c2cn3ccccc3n2)c1)c1cc2ccccc2oc1=O	Peg3 promoter 72.5
Cc1ccc(NC(=O)c2cnn(-c3ccccc3)c2C)cc1C	TROY NFkB inh 63, TWEAK Fn14 block 85
O=C1C(=Cc2ccc(F)cc2)CCc2ccccc21	TWEAK Fn14 block 70 (no result: CF NFkB inh, KKLEB tox, Peg3 promoter)
CC1(C)Cc2ccccc2C(/C(=N/O)C(N)=O)=N1	none
COc1ccc2c(c1OC)CN(C)CCc1cc3c(cc1C(O)C2)OCO3 (configuration not stated)	none
O=S(=O)(NC(=NC1CCCCC1)c1ccccc1F)c1ccccc1	TWEAK Fn14 block 63
O=c1c2[nH]c3cccc(Cl)c3c2ncn1CC1CCCO1 (configuration not stated)	TROY NFkB inh 77, TWEAK Fn14 block 87
CCOc1ccc(N2C(=O)CC(NCCc3ccc(S(N)(=O)=O)cc3)C2=O)cc1 (configuration not stated)	TWEAK Fn14 block 108 (no result: TROY NFkB inh)
O=[N+]([O-])c1ccccc1/C=C/C=N/Nc1nc(N2CCCCC2)nc(N2CCCCC2)n1	none
COc1ccc(NC(=O)C2CC(c3cccc(Br)c3)=NO2)cc1OC (configuration not stated)	none
CC(=O)Nc1cccc(-c2ccnc3c2CC(C)(C(=O)Nc2ccc(C(C)C)cc2)O3)c1 (configuration not stated)	Peg3 promoter 52
CN(C)C(=O)c1c(NC(=O)c2ccco2)sc2c1CCCCC2	TROY NFkB inh 65
O=C(Nc1ccc(NC(=O)c2ccco2)cc1)c1ccc2c(c1)OCO2	TWEAK Fn14 block 68 (no result: TROY NFkB inh)
NC(CCc1ccccc1)c1csc(NC(=O)Nc2cccc(C(F)(F)F)c2)n1 (configuration not stated)	Peg3 promoter 95
CC(C)C(=O)N=C1NC(=O)CS1	none
Cc1ccc(NC(=O)C2CCN(C(=O)c3cccs3)CC2)c(C)c1	none
CCOC(=O)c1c(NC(=O)c2ccc(S(=O)(=O)N3CCOCC3)cc2)sc2c1CCN(C)C2	none
CC(=O)Nc1cccc(NC(=O)Cc2cccs2)c1	none
